Data published in PubChem BioAssay (Tox21).
Unmarked numbers belong to inactive results. Calls of active or inactive are those of the source. Calls come from the whole dose curve; as a rule, active = well fitted curve in the direction sought with a large enough effect in the repeat runs; inconclusive = weak or mixed curves; inactive = flat fitted curve, though single readings scatter.
% is set by controls: 0 for no effect and ±100 for the full control effect.

Assay: qHTS assay to test for compound auto fluorescence at 590 nm (red) in HepG2 cell free culture (AID 720684)
Conditions: cell-free medium autofluorescence, red 540/590 nm; series mostly up to 91.3 µM
Excerpt: U.S. Tox21 Program National Center for Advancing Translational Sciences [NCATS] NIH Chemical Genomics Center [NCGC] U.S. Environmental Protection Agency [EPA] National Institutes of Environmental Health Sciences [NIEHS] National Toxicology Program [NTP] U.S. Food and Drug Administration [FDA] Tox21 Assay Overview: Compound auto fluorescence often interferes with screening of the compound library against various biological targets and signaling pathways. Some of these compounds may have fluorophoric properties. Such properties may interfere with the assay outputs resulting in false positives and/or negatives. To decrease such complications and ensure the compound activities are relevant in terms of biological response, the Tox21 10K compound library was screened for auto fluorescence. From the fluorophores used as reporter signals in our screening assays, the auto fluorescence equivalencies of compounds against three fluorophores have been evaluated: Triamterene, Fluorescein and Rose Bengal sodium for blue, green and red fluorescence, respectively. The fluorescence intensities were measured using Excitation/Emission wavelengths at 405/460nm, 485/535nm and 540/590nm for blue, green and red labels, respectively. This assay includes the red fluorescence data.
Tox21 Assay Protocol Summary: 5 uL of culture medium (MEM containing 10% FBS) per well was dispensed into black wall/clear bottom 1536-well plates using a Multidrop Combi Dispenser (ThermoFisher Scientific, Waltham, MA). After 23 nL compound or DMSO vehicle was transferred into assay plate by a pintool work station (Kalypsys, San Diego, CA), fluorescence intensities in the assay plates were measured by an Envision (PerkinElmer, Shelton, CT) plate reader using three labels for measuring blue, green and red fluorescence at […] 460, 535 and 590nm respectively.
In the case of `CC(C)=CC(C)(C)C`, the outcome is reported as “inactive”. With `CN(C)CCCNCCC#N` the outcome was “inactive”. With `NCCc1ccn[nH]1` the fluorescence, % of Rose Bengal was 0.001% [at 18.6 µM]. For `CC(=O)OC(C)c1ccccc1` (stereo not given), the outcome was “inactive”. For `Cc1ccccc1C`, the outcome was “inactive”. In the case of `O=C(CN1CCN(Cc2ccc3c(c2)OCO3)CC1)N1c2ccccc2Sc2ccccc21`, the outcome is reported as “inactive”. For `CCCCCCCCCCC`, the outcome was “inactive”. For `O=CO`, the fluorescence, % of Rose Bengal was 0.0285% [at 9.17 µM]. In the case of `CCN1CN(CC)CN(CC)C1`, the outcome is reported as “inactive”. In the case of `O=C1CC[C@H](C(=O)N2CCCCC2)N1`, the outcome is reported as “inactive”. With `CO/N=C(/C(=O)N[C@@H]1C(=O)N2C(C(=O)O)=C(Cn3nnc(C)n3)CS[C@H]12)c1csc(N)n1` the outcome was “inactive”. With `Cc1ccccc1C(=O)N1CC/C(=N\OS(=O)(=O)O)c2ccc(Cl)cc21` the outcome was “inactive”. In the case of `COc1ccc(NS(=O)(=O)c2ccc(N)cc2)nn1`, the fluorescence, % of Rose Bengal is reported as -0.359% [at 18.6 µM]. Work on `CCS(=O)(=O)CCn1c([N+](=O)[O-])cnc1C` yielded a fluorescence, % of Rose Bengal of 0.0121% [at 18.6 µM]. In the case of `CCCCCCCC/C=C\CCCCCCCC(=O)OC[C@@H](O)[C@H]1OC[C@H](O)[C@H]1O`, the outcome is reported as “inactive”. In the case of `CC(C)C(=O)c1ccccc1`, the outcome is reported as “inactive”. With `Cc1cccc(NC(=S)N(C)C)c1` the outcome was “inactive”. For `CC(C)CCO`, the outcome was “inactive”. With `CC(=O)Nc1ccc(C)cc1` the outcome was “inactive”. For `Cc1nc([N+](=O)[O-])cn1-c1ccc([N+](=O)[O-])cc1`, the outcome was “inactive”. For `CCC(C)(C)C1CCC(=O)CC1`, the outcome was “inactive”. In the case of `COc1ccc(/C=N/NC(=O)c2ccncc2)cc1OC`, the outcome is reported as “inactive”. In the case of `NC(=O)C1(N2CCCCC2)CCN(CCCC(=O)c2ccc(F)cc2)CC1`, the outcome is reported as “inactive”. With `Cc1ccccc1N1CCN(CCc2nnc3n2CCCC3)CC1` the outcome was “inactive”. With `O=C(O)c1ccccc1C(=O)OCc1ccccc1` the outcome was “inactive”. In the case of `Cc1ccccc1OCC1CO1` (stereo not given), the outcome is reported as “inactive”. `CN[C@@H]1[C@H](O)[C@H](NC)[C@H]2O[C@@]3(O)C(=O)C[C@@H](C)O[C@H]3O[C@@H]2[C@H]1O` showed a fluorescence, % of Rose Bengal of 0.555% [at 18.6 µM]. In the case of `COc1cc2c3cc1Oc1cc(ccc1O)C[C@@H]1c4c(cc(OC)c(O)c4Oc4ccc(cc4)C[C@@H]3N(C)CC2)CC[N+]1(C)C`, the outcome is reported as “inactive”. In the case of `CC(C)COC(=O)/C=C/c1ccccc1`, the outcome is reported as “inactive”. `BrC/C=C/CBr` showed a fluorescence, % of Rose Bengal of 0.0351% [at 18.6 µM]. For `CC(=O)c1ccc2c(c1)CCCC2`, the outcome was “inactive”. Work on `NS(=O)(=O)c1cc2c(cc1Cl)NC(CC1CCCC1)NS2(=O)=O` (stereo not given) yielded a fluorescence, % of Rose Bengal of 0.409% [at 18.6 µM]. `C1CCN2C[C@@H]3C[C@@H](CN4CCCC[C@@H]34)[C@H]2C1` showed a fluorescence, % of Rose Bengal of -0.0423% [at 18.6 µM]. With `CC(C)(C)NCCO` the outcome was “inactive”. With `C=CCOC(=O)c1ccc(C(=O)OCC=C)c(C(=O)OCC=C)c1` the outcome was “inactive”. With `CCN(CCC#N)c1ccccc1` the outcome was “inactive”. In the case of `COc1ccc(OC)c(NC(=O)CC(C)=O)c1`, the outcome is reported as “inactive”. With `COc1cc(C=O)ccc1OC(=O)C(C)C` the outcome was “inactive”. In the case of `NC(=O)NNC(N)=O`, the outcome is reported as “inactive”. With `CCCCC[Si](OCC)(OCC)OCC` the outcome was “inactive”.
